# Assay results from PubChem BioAssay (NCI).
# About 83,000 compounds went through this panel and 20% of them were active in at least one assay; those are over-represented in the sample as a whole.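 Treatment: one concentration, 48 hours, 96-well format. Scoring: percent growth, with anything below 10 considered active.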 Unmarked numbers belong to inactive results. Calls of active or inactive are those of the source.
# Key:
# Assay in all cases: NCI-60 one-dose screen, 48 h (100 = growth as untreated, 0 = no growth, -100 = all killed)
# Conditions in all cases: 10 µM unless noted
# NCI-H23 lung = test system: NCI-H23 lung
# NCI-H226 lung = test system: NCI-H226 lung
# NCI-H322M lung = test system: NCI-H322M lung
# HOP-62 NSCLC = test system: HOP-62 NSCLC
# NCI-H460 lung = test system: NCI-H460 lung
# HOP-92 NSCLC = test system: HOP-92 NSCLC
# NCI-H522 lung = test system: NCI-H522 lung
# 786-0 renal = test system: 786-0 renal
# COLO 205 colon = test system: COLO 205 colon
# DU-145 prostate = test system: DU-145 prostate
# K-562 leukemia = test system: K-562 leukemia
# MALME-3M melanoma = test system: MALME-3M melanoma
# MDA-MB-231 breast = test system: MDA-MB-231 breast
# SF-268 CNS = test system: SF-268 CNS
# SF-295 CNS = test system: SF-295 CNS
# SF-539 CNS = test system: SF-539 CNS
# UACC-257 melanoma = test system: UACC-257 melanoma
# M14 melanoma = test system: M14 melanoma
# A549/ATCC NSCLC = test system: A549/ATCC NSCLC
# RXF 393 renal = test system: RXF 393 renal
SMILES,growth (NCI-H23 lung),growth (NCI-H226 lung),growth (NCI-H322M lung),growth (HOP-62 NSCLC),growth (NCI-H460 lung),growth (HOP-92 NSCLC),growth (NCI-H522 lung),growth (786-0 renal),growth (COLO 205 colon),growth (DU-145 prostate),growth (K-562 leukemia),growth (MALME-3M melanoma),growth (MDA-MB-231 breast),growth (SF-268 CNS),growth (SF-295 CNS),growth (SF-539 CNS),growth (UACC-257 melanoma),growth (M14 melanoma),growth (A549/ATCC NSCLC),growth (RXF 393 renal)
CN1CCN(C(=O)OCc2nc3c(N4CCOCC4)nc(-c4ccccc4)nc3n2C)CC1,-77.1% (active),-66.7% (active),58.2%,4.63% (active),-46.9% (active),-63.5% (active),-35.3% (active),-83.3% (active),-53% (active),-83.5% (active),2.72% (active),-93.9% (active),-86.2% (active),-50.2% (active),47.9%,-99.6% (active),-49.5% (active),-73.5% (active),–,–
CO[C@@H]1[C@H](N(C)C(=O)c2ccccc2)C[C@@H]2O[C@]1(C)n1c3ccccc3c3c4c(c5c6ccccc6n2c5c31)C(=O)NC4=O,44.2%,29%,38.9%,28.5%,48.2%,4.48% (active),21.2%,–,2.3% (active),50.1%,52.4%,38.5%,41.7%,48.2%,42.5%,13.6%,61.5%,37.1%,27.3%,-37.8% (active)
O=C(N/N=C/c1cccnc1)c1ccccc1Nc1cccc(C(F)(F)F)c1,94.2%,109%,85.6%,77.5%,102%,72%,81.8%,83.7%,105%,91.1%,41.5%,65%,118%,76.6%,64.7%,96.7%,75.3%,73%,–,–
Nc1c(C(=O)Nc2cccc3ccncc23)sc2nc3c(cc12)C(=O)CCC3,58.1%,73.8%,72.3%,62.8%,11.6%,69.6%,-15.7% (active),44.5%,28.2%,38.5%,24.8%,63.7%,62.8%,55.1%,20.1%,16.1%,49.2%,26.1%,–,29.8%
Cn1/c(=N/NC(N)=S)ccc2ccccc21,94.9%,88.9%,82.4%,98.6%,108%,109%,88.9%,104%,114%,103%,46.4%,90.8%,87.7%,91.8%,89.5%,97.8%,70%,86.4%,–,102%
C#CC(=O)Nc1cccc(Nc2nc3c(c(NCc4ccccc4)n2)CCCC3)c1,-61.2% (active),-31.4% (active),-56.9% (active),-82.8% (active),-57.8% (active),-71.7% (active),-60.7% (active),-90.3% (active),-68.9% (active),-85.1% (active),-22.3% (active),-64.1% (active),-71.7% (active),-78.5% (active),-84% (active),-90.7% (active),-90.6% (active),-88.2% (active),–,-99.5% (active)
COc1ccc(Cl)cc1NC(=O)c1c(NC(=O)C(F)(F)C(F)(F)F)sc2c1CCCCC2,-5.14% (active),-5.37% (active),12%,-14.6% (active),3.45% (active),-32.7% (active),-0.0876% (active),-13.8% (active),-32.9% (active),19.3%,17.6%,-24.5% (active),-18.6% (active),6.13% (active),-25.2% (active),4.26% (active),-16.5% (active),0.83% (active),–,–
COc1c(Cl)cc(Cl)c2ccc(C=C3C(=O)N(C)C(=O)N(C)C3=O)nc12,104%,100%,106%,37.3%,96.8%,119%,92.2%,53.7%,110%,108%,100%,107%,107%,97.3%,80.3%,98.6%,106%,-15.7% (active),–,–
COc1ccc(/C=C/c2n[nH]c3ccc(N4CCOC4=O)cc23)cc1,12.4%,6.06% (active),8.47% (active),-1.37% (active),1.61% (active),-8.15% (active),51.3%,11.3%,-17.4% (active),14.7%,–,59.9%,14.6%,13%,32.8%,-1.43% (active),38.4%,26.9%,1.87% (active),–
CCOC(=O)c1c(SC)nn(-c2cc(=O)[nH]c3ccc(Br)cc23)c1N,96%,99.2%,106%,89.7%,87.8%,95.8%,95.1%,97.6%,98.2%,94.6%,–,105%,110%,90.7%,107%,102%,112%,109%,98.1%,–
CCn1cc(C2NC(=O)c3ccccc3N2)c2cccc(C)c21 (stereo unspecified),30.1%,57.2%,36.7%,31.6%,1.6% (active),80.5%,–,39.4%,-17.3% (active),12.2%,3.49% (active),48%,15.3%,43.2%,3.52% (active),-49.7% (active),66.7%,8.05% (active),18.4%,–
CN(C)CCCn1c2c(c3ccc(-c4ccn[nH]4)cc3c1=O)C(=O)c1ccccc1-2,21.6%,6.87% (active),81.9%,5.59% (active),1.55% (active),34.1%,–,2.46% (active),43%,4.84% (active),24.5%,39.7%,71.1%,44.6%,1.34% (active),46.4%,70.3%,48%,0.619% (active),68.3%
CC(=O)O[C@]1(C(C)=O)CC[C@H]2[C@@H]3C=C(Cl)C4=CC(=O)CC[C@]4(C)[C@H]3CC[C@@]21C,114%,94.4%,106%,106%,–,96.7%,72.2%,99.4%,133%,122%,96.7%,125%,88.1%,111%,113%,102%,97.2%,–,91.5%,109%
CCNNC(=O)[C@@H]1[C@H](c2cc(OC)c(OC)c(OC)c2)c2cc3c(cc2[C@H](O)[C@H]1CO)OCO3,24%,-21.5% (active),43.7%,36.3%,1.59% (active),9.16% (active),–,0.908% (active),-63.6% (active),-24% (active),13.7%,56.3%,39.6%,31.1%,9.93% (active),-10.9% (active),53%,-19.5% (active),–,15.3%
COc1ccc(/C=C/C(=O)c2ccc(OC)c(OC)c2)cc1O,73.1%,86.3%,78.6%,39.7%,44.2%,29.1%,–,98.2%,104%,21%,14.7%,90.9%,73%,80.7%,104%,79.8%,96.6%,97.7%,26.4%,72.1%
